Reference: PubChem BioAssay (NCATS)
Results filed as inconclusive are left out. Active and inactive are the calls of the source. Unless noted, calls follow the shape of the dose curve; as a rule, active = well fitted curve in either direction with a large enough effect (not every such curve was filed as active); inconclusive = small, poorly fitted or top-dose-only effect, or another doubt; inactive = flat fitted curve, though single readings scatter.

Columns and labels:
[1] = AP1 Signaling Pathway (AID 357);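 also: ME-180 reporter cells stimulated with EGF at its EC50 level; % is scaled to controls: 0 for no effect and ±100 for the full control effect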
Outline: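 Read-out was the 460nm/530nm emission ratio (excitation 405nm) after CCF4 loading for 2.5 hours at room temperature. Cells carried an AP-1-driven beta-lactamase reporter, were stimulated with EC50 EGF plus compound for 5 hours, and AC50 values came from titrations.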

[2] = target: Cytochrome P450 1A2 (Homo sapiens) (UniProt P05177); assay: p450-cyp1a2 (AID 410; calls by dose curve;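 also: -100% = full effect of reference inhibitor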)
Outline: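 Luminescent readout of luciferin formed from Luciferin-ME by human CYP1A2; data normalized against complete inhibition by 57 uM furafylline. Enzyme 20nM, substrate 100uM at Km, 100mM KPO4 buffer, 60 min reaction at room temperature.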

[3] = NFAT Signaling Pathway (AID 444); conditions: Jurkat NFAT-bla M1, carbachol, beta-lactamase ratio, 5 h; at 17.2 µM (top of the series);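 also: carbachol stimulus at about its EC50 of 1 µM final; % is scaled to controls: 0 for no effect and ±100 for the full control effect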
Outline: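 Read-out: CCF4 FRET ratio (460 nm/530 nm) after 1 h RT dye loading, used for %activity and AC50 from titration series. Cells: Jurkat NFAT-β-lactamase/M1 line, treated with compound plus 1 uM carbachol for 5 h, 37 °C.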

[4] = Stat Signaling Pathway (AID 446);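 also: ME-180 cervical cancer cells given 40 pM IL-6 alongside compound; SIE-controlled beta-lactamase reporter measured as 460/530 nm FRET emission ratio; % is scaled to controls: 0 for no effect and ±100 for the full control effect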
Outline: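 ME-180 SIE-bla cells; overnight plating; cpd + IL-6 40 pM, 5 h, 37 C; LiveBLAzer 2.5 h RT; 460/530 nm emission ratio. Normalized to 300 pM IL-6 and 125 nM JAK inhibitor controls.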

[5] = target: Glucocorticoid receptor (Homo sapiens) (UniProt P04150); assay: GR-GFP Redistribution (AID 450;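 active = compounds whose dose series gives a full or clear partial fitted curve of increased nuclear translocation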; also: potency is read from the fitted curve at half-maximal effect); conditions: U2OS GR-GFP nuclear translocation, laser cytometry, 2 h
[6] = target: Glucocorticoid receptor (Homo sapiens) (UniProt P04150); assay: GR-EFC Redistribution (AID 451; calls by dose curve; also: potency is read from the fitted curve at half-maximal effect); conditions: CHO-K1 GR-EFC translocation, beta-gal luminescence, 2 h
Outline: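 Translocation of GR-ED fusion to nuclear EA restores b-gal, read by luminescence after 1 h room-temperature detection. Engineered CHO-K1 biosensor cells, 1,000/well, exposed 2 h at 37 C to titrations up to 46 uM final.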

[7] = target: Mitogen-activated protein kinase 10 (Mus musculus) (UniProt Q61831); assay: JNK3 AlphaScreen Assay (AID 530);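 also: kinase came from lysate of stimulated human HepG2 cells; signal reports phosphorylation of biotinylated GST-cJun 1-79 at Ser73 with 10 µM ATP; % is scaled to controls: 0 for no effect and ±100 for the full control effect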
Outline: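 Compound titrations were preincubated 15 minutes at room temperature with substrate, antibody and pre-activated JNK3-containing HepG2 lysate. Reactions were started with 10 uM ATP and stopped with EDTA-containing bead buffer for AlphaScreen detection.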

[8] = target: 3',5'-cyclic-AMP phosphodiesterase 4B (Homo sapiens) (UniProt Q07343); assay: qHTS Assay for Inhibitors of PDE-IV (AID 607; active = well fitted activation curve with a large enough effect in the main read-out, with a control signal flat, not every such curve was filed as active; also: % of control where 0% means no effect)
Outline: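 ACTOne HEK293 cells carry a modified cAMP-gated CNG channel and express endogenous PDE4; plated 1000 cells/well, compounds up to 22.9 uM final. Membrane-potential dye fluorescence (ex 535/em 590) was read; parental cells received 10 uM forskolin + 100 uM RO 20-1724.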

[9] = qHTS Assay for Lipid Storage Modulators (AID 1519; calls by dose curve); conditions: Drosophila S3 cells, BODIPY lipid droplet/cell ratio, laser cytometry, cells loaded with oleic acid; for activity change, negative = inhibition: at 25.7 µM (top of the series)
Outline: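 Cells seeded at 5,000 per well were treated with compounds over a concentration series and loaded with oleic acid (400 uM, as added). Lipid droplet fluorescence (488 nm excitation, 500-530 nm channel) was read by laser-scanning cytometry and normalized to 20 uM Triacsin C.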

[10] = target: Ubiquitin carboxyl-terminal hydrolase 1 (Homo sapiens) (UniProt O94782); assay: Inhibitors of USP1/UAF1: Pilot qHTS (AID 504865; active = well fitted curve in the direction sought with a large enough effect; an effect the other way counts as inactive or inconclusive; also: nearly all actives have a fitted effect of over 35% in size; also: potency is read from the fitted curve at half-maximal effect)
Outline: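 USP1/UAF1 complex at 1 nM preincubated 15 min at room temperature with compound, then Ub-Rho substrate added at 150 nM final. Fluorescence (480/540 nm) read kinetically in 50 mM HEPES pH 7.8, 0.5 mM EDTA, 1 mM TCEP, 0.1 mg/ml BSA, 0.01% Tween-20.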

[11] = target: Cytochrome P450 3A4 (Homo sapiens) (UniProt P08684); assay: qHTS Assay for Activators of Cytochrome P450 3A4 (AID 885; active = well fitted curve in the direction sought with a large enough effect; an effect the other way counts as inactive or inconclusive; also: nearly all actives have a fitted effect of over 65% in size)
Outline: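 20nM CYP3A4 + 25uM Luciferin-PPXE (=KM), 200mM KPO4; cpd 10 min RT; NADPH regen, 60 min RT; stop w/ detection buffer, 20 min; luminescence. Normalized to 57 uM ketoconazole.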

[12] = target: ATP-dependent 6-phosphofructokinase (Trypanosoma brucei brucei) (UniProt O15648); assay: qHTS Assay to Find Inhibitors of T. brucei phosphofructokinase: hit validation (AID 492961; active = well fitted curve in the direction sought with a large enough effect; an effect the other way counts as inactive or inconclusive)
Outline: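 In this biochemical qHTS validation, titrated compounds were tested against 1.25 nM PFK with 0.1 mM ATP and 0.5 mM F6P. Percent activity came from controls lacking or containing enzyme.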

[13] = target: Luciferin 4-monooxygenase (Photinus pyralis) (UniProt P08659); assay: Biochemical firefly luciferase enzyme assay for NPC (AID 624030; active = well fitted curve in the direction sought with a large enough effect; an effect the other way counts as inactive or inconclusive;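 also: purified P. pyralis luciferase at 10 nM with luciferin and ATP substrate; 0% = DMSO and -100% = full luciferase inhibition by PTC124 control; nearly all actives have a fitted effect of over 70% in size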)
Outline: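 Direct inhibition of firefly luciferase enzyme (10 nM final, 50 mM Tris Acetate) assessed by luminescence within 5 minutes. Percent activity scaled between DMSO and PTC124 positive control, with concentration-effect curves classified by fit quality and response.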

[14] = S16 Schwann cell PMP22 intronic element firefly luciferase assay (AID 624032; active = well fitted curve in the direction sought with a large enough effect; an effect the other way counts as inactive or inconclusive;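 also: plate controls were DMSO for no effect and PTC124 positive control mean for full effect; nearly all actives have a fitted effect of over 30% in size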)
Outline: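 Luciferase reporter of PMP22 intronic-element expression in stably transfected S16 rat Schwann cells, read by ONE-Glo luminescence after 24 h compound exposure at 37 C. Activity scaled between DMSO (0%) and positive-control PTC124; concentration-effect curves quality-classified.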

[15] = qHTS profiling for inhibitors of Plasmodium falciparum proliferation (AID 504749; active = well fitted curve in the direction sought with a large enough effect; an effect the other way counts as inactive or inconclusive;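 also: 0% = DMSO vehicle and full inhibition = artemisinin control; nearly all actives have a fitted effect of over 60% in size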); conditions: P. falciparum in erythrocytes, SYBR Green DNA, 72 h, at 12.8 µM (top of the series)
Outline: (§1)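 Infected RBCs, 0.3% parasitemia/2.5% Hct final; cpd 72 h, 37 C, 5% CO2; lysis buffer with saponin/triton/SYBR Green I, o/n RT dark; FI 485/535; norm. to artemisinin (0.29 uM) and DMSO.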

C2A = assay: as above; conditions: P. falciparum in erythrocytes, SYBR Green DNA, 72 h; series mostly up to 28.7 µM
Outline: as §1

CP192 = assay: as above; conditions: P. falciparum in erythrocytes, SYBR Green DNA, 72 h; series mostly up to 28.7 µM
Outline: as §1

CP262 = assay: as above; conditions: P. falciparum in erythrocytes, SYBR Green DNA, 72 h; series mostly up to 28.7 µM
Outline: as §1

FAB9 = assay: as above; conditions: P. falciparum in erythrocytes, SYBR Green DNA, 72 h; series mostly up to 28.7 µM
Outline: as §1

[16] = measured here: cell count channel max response
[17] = measured here: lipid channel max response

Glucocorticoid receptor (Homo sapiens), sequence (P04150 whole entry, looked up, the tested form may be a part): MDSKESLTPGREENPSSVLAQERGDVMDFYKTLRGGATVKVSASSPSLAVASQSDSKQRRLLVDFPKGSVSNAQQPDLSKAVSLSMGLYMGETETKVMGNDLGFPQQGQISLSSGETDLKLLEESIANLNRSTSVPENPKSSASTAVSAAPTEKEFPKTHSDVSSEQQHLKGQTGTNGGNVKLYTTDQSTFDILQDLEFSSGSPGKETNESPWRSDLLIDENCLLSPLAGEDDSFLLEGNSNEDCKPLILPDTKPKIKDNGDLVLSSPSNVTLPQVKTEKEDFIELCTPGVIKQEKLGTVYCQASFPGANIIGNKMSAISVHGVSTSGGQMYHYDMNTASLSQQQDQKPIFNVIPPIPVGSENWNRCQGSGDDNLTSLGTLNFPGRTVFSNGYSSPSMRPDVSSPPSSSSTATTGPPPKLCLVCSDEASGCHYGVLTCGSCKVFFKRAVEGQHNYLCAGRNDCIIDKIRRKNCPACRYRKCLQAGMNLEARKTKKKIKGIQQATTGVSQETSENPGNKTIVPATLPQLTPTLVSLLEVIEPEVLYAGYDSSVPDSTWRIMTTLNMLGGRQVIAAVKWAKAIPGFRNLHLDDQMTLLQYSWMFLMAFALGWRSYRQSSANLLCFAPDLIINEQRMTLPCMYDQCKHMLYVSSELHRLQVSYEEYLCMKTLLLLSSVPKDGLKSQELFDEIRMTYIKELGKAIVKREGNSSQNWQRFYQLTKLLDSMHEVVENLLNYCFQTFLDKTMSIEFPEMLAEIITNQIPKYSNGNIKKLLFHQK
3',5'-cyclic-AMP phosphodiesterase 4B (Homo sapiens), sequence (Q07343 whole entry, looked up): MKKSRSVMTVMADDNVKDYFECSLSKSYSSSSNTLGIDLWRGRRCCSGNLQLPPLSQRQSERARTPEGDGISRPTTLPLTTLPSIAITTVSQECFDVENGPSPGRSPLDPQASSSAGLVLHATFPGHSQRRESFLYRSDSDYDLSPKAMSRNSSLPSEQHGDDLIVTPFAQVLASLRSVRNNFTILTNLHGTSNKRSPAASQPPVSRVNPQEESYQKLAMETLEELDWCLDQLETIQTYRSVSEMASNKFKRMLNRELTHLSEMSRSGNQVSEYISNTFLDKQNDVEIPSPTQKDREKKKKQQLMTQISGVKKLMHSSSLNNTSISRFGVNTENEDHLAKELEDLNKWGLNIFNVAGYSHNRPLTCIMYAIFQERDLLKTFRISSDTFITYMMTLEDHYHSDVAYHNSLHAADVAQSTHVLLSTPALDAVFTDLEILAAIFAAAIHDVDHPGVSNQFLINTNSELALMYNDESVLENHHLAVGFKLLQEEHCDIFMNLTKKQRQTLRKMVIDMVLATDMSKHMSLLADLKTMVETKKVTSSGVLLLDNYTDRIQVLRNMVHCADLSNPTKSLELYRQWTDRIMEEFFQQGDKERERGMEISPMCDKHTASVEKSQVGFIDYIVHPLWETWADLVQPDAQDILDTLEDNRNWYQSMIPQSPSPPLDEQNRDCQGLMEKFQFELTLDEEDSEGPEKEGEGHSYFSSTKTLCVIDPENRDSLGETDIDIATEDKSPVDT
Ubiquitin carboxyl-terminal hydrolase 1 (Homo sapiens), sequence (O94782 whole entry, looked up): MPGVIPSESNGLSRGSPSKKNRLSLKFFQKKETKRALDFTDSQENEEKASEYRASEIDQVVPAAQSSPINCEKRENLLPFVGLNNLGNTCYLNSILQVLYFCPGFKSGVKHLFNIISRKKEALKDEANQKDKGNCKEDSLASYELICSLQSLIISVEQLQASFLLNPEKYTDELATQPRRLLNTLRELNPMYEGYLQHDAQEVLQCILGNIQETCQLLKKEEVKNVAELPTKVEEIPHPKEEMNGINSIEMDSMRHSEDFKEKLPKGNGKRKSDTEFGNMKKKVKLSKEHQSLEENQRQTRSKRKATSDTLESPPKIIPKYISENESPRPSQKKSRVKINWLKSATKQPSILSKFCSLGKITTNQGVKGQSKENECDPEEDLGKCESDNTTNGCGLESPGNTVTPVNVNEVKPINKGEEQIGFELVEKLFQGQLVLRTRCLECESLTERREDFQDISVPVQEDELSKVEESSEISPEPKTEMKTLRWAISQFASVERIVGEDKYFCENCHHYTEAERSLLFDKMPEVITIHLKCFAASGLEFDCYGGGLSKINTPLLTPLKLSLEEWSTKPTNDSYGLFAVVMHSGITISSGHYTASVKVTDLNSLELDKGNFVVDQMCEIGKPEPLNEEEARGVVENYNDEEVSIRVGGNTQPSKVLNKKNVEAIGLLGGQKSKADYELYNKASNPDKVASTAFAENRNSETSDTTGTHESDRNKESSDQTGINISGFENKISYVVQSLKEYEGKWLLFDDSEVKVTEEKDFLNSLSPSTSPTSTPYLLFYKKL
Cytochrome P450 1A2 (Homo sapiens), sequence (P05177 whole entry, looked up): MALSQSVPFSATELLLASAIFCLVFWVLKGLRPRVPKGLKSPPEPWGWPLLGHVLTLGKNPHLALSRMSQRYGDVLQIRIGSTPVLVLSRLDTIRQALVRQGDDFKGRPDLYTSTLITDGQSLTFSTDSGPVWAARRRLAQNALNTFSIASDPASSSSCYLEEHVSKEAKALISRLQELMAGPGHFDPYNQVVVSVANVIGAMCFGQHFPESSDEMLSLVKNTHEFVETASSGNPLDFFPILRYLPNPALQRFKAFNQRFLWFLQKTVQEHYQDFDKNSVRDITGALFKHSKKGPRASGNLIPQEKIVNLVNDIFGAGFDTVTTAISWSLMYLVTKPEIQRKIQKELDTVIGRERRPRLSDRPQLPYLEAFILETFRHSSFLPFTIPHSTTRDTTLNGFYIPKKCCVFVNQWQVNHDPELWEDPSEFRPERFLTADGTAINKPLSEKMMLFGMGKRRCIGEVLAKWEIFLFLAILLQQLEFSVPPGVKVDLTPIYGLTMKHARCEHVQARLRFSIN
Luciferin 4-monooxygenase (Photinus pyralis), sequence (P08659 whole entry, looked up): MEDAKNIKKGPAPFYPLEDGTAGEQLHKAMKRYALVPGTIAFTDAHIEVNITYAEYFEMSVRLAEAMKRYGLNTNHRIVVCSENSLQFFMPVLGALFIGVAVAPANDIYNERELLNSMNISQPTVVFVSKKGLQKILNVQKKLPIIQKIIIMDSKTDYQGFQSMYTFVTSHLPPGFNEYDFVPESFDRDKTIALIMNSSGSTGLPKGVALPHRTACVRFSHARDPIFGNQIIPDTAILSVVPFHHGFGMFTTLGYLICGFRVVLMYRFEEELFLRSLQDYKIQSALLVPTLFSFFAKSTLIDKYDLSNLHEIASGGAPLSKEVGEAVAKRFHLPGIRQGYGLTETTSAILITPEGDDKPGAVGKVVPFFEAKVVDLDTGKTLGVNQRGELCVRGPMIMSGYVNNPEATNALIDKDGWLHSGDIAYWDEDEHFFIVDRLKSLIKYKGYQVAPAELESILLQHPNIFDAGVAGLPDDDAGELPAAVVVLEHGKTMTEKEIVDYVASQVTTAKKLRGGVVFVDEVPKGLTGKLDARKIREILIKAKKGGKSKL
Cytochrome P450 3A4 (Homo sapiens), sequence (P08684 whole entry, looked up): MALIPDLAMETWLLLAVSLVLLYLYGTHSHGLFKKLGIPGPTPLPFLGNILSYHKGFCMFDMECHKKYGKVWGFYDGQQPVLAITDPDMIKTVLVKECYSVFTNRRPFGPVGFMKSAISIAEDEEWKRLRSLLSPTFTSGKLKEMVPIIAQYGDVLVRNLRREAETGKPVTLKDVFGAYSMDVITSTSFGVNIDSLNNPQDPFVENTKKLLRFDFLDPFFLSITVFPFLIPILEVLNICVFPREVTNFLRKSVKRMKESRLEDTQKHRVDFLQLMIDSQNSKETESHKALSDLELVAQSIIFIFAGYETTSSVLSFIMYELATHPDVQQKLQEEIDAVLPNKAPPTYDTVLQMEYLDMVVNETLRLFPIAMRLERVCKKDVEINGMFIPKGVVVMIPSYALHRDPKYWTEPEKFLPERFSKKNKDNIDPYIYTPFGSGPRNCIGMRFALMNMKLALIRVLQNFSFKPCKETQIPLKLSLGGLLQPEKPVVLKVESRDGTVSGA
ATP-dependent 6-phosphofructokinase (Trypanosoma brucei brucei), sequence (O15648 whole entry, looked up): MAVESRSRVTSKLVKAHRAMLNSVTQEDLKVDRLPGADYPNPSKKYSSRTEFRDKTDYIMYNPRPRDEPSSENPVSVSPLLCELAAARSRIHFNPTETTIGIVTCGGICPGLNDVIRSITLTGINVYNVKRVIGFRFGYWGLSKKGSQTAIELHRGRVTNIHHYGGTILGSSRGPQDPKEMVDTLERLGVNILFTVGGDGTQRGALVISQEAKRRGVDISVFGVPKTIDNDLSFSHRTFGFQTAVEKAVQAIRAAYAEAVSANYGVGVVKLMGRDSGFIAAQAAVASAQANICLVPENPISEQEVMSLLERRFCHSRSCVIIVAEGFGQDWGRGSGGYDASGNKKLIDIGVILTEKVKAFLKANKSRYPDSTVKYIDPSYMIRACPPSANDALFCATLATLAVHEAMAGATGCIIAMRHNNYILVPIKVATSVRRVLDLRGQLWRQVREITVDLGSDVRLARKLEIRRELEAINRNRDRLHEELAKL

CC[N@+]1(C)CCC[C@@H](OC(=O)C(O)(c2ccccc2)c2ccccc2)C1
inactive: outcome [1] | Potency [2] | outcome [4] | Potency [5] > 20.6 µM | Potency [6] > 20.6 µM | outcome [7] | Potency [8] | activity change, negative = inhibition [9] -4.06% | Potency [10]
-5.77%: max response [9, 17]
active: activity change, negative = inhibition [3] -31.8%
-4.84%: max response [9, 16]

C[C@H]1CC[C@@]2(NC1)O[C@@H]1C[C@H]3[C@@H]4CC[C@@H]5C[C@@H](O)CC[C@@]5(C)[C@@H]4CC[C@]3(C)[C@@H]1[C@@H]2C
inactive: outcome [1] | Potency [2] | activity change, negative = inhibition [3] 1.76% | outcome [4] | outcome [7] | Potency [8] | activity change, negative = inhibition [9] -2.33%
-2.87%: max response [9, 17]
0.178%: max response [9, 16]

CN(C)[C@@H]1C(=O)C(C(N)=O)=C(O)[C@]2(O)C(=O)C3=C(O)c4c(O)cccc4[C@@](C)(O)[C@H]3[C@H](O)[C@@H]12
-12.1%: max response [9, 16]
inactive: outcome [1] | Potency [2] | activity change, negative = inhibition [3] -3.39% | outcome [4] | outcome [7] | Potency [8] | activity change, negative = inhibition [9] -0.12%
-10.8%: max response [9, 17]
active: Potency [10] 31.6 µM

CCN1C[C@]2(C)CC[C@H](O)[C@@]34[C@@H]5CC6[C@@H](OC)C[C@@](O)([C@@H]5[C@@H]6O)[C@H](C[C@@H]23)[C@H]14
-6.13%: max response [9, 16]
-11.4%: max response [9, 17]
inactive: outcome [1] | Potency [2] | activity change, negative = inhibition [3] -2.56% | outcome [4] | Potency [5] > 20.6 µM | Potency [6] > 20.6 µM | outcome [7] | Potency [8] | activity change, negative = inhibition [9] -2.73% | Potency [10]

CNC[C@H](O)c1ccc(O)c(OC)c1
8.44%: max response [9, 17]
inactive: outcome [1] | Potency [2] | activity change, negative = inhibition [3] 3.38% | outcome [4] | Potency [5] > 20.6 µM | Potency [6] > 20.6 µM | Potency [8] | activity change, negative = inhibition [9] -0.567% | Potency [10]
7.01%: max response [9, 16]

COc1cc2c(c(OC)c1OC)-c1ccc(O)c(=O)cc1[C@H](N)CC2
-6.02%: max response [9, 16]
inactive: outcome [1] | Potency [2] | activity change, negative = inhibition [3] 14.9% | outcome [4] | Potency [5] > 20.6 µM | Potency [6] > 20.6 µM | outcome [7] | Potency [8] | Potency [11] | activity change, negative = inhibition [9] 1.48% | Potency [10]
-4.27%: max response [9, 17]

CC(C)[C@@]1(NC(=O)[C@@H]2C[C@H]3c4cccc5[nH]cc(c45)C[C@@H]3N(C)C2)O[C@]2(O)[C@H]3CCCN3C(=O)[C@H](Cc3ccccc3)N2C1=O
5.89%: max response [9, 17]
inactive: outcome [1] | Potency [2] | activity change, negative = inhibition [3] 1.85% | outcome [4] | Potency [5] > 20.6 µM | Potency [6] > 20.6 µM | outcome [7] | Potency [8] | activity change, negative = inhibition [9] -1.27% | Potency [10]
6.35%: max response [9, 16]

CN1[C@@H]2CCC[C@H]1CC(=O)C2
inactive: outcome [1] | Potency [2] | activity change, negative = inhibition [3] -4.22% | outcome [4] | Potency [5] > 20.6 µM | Potency [6] > 20.6 µM | outcome [7] | Potency [8] | activity change, negative = inhibition [9] -2.47% | Potency [10]
-3.94%: max response [9, 17]
-0.588%: max response [9, 16]

C[C@H]1C(=O)O[C@@H]2CCN3CC=C(COC(=O)[C@@](C)(O)[C@@]1(C)O)[C@H]23
4.14%: max response [9, 16]
3.19%: max response [9, 17]
inactive: outcome [1] | Potency [2] | activity change, negative = inhibition [3] 3.38% | outcome [4] | Potency [5] > 20.6 µM | Potency [6] > 20.6 µM | outcome [7] | Potency [8] | activity change, negative = inhibition [9] -2.11% | Potency [10]

CC(C)(C)NC[C@H](O)c1cc(Cl)c(N)c(Cl)c1
inactive: outcome [1] | Potency [2] | activity change, negative = inhibition [3] -7.65% | outcome [4] | outcome [7] | Potency [8] | activity change, negative = inhibition [9] -0.0671% | Potency [10]
2.72%: max response [9, 17]
1.84%: max response [9, 16]

CC[C@H]1CN2CC[C@@H]1C[C@H]2[C@@H](O)c1ccnc2ccc(OC)cc12
-1.96%: max response [9, 16]
inactive: outcome [1] | Potency [2] | activity change, negative = inhibition [3] -20.4% | outcome [4] | Potency [5] > 20.6 µM | Potency [6] > 20.6 µM | outcome [7] | activity change, negative = inhibition [9] -3.88%
-5.46%: max response [9, 17]

CCN1C[C@@]2(COC)CC[C@H](O)[C@@]34[C@@H]2C[C@@H]([C@@H]13)[C@]1(O)C[C@@H](OC)C2C[C@H]4[C@H]1[C@H]2OC(C)=O
-5.05%: max response [9, 17]
inactive: outcome [1] | Potency [2] | activity change, negative = inhibition [3] -14.2% | outcome [4] | Potency [5] > 20.6 µM | Potency [6] > 20.6 µM | outcome [7] | Potency [8] | activity change, negative = inhibition [9] 2.15%
-6.46%: max response [9, 16]

C[N+]1([O-])[C@@H]2CC[C@H]1CC(OC(=O)[C@@H](CO)c1ccccc1)C2 (stereo partly drawn)
-2.94%: max response [9, 17]
1.61%: max response [9, 16]
inactive: outcome [1] | Potency [2] | outcome [4] | Potency [5] > 20.6 µM | Potency [6] > 20.6 µM | outcome [7] | Potency [8] | activity change, negative = inhibition [9] -4.15% | Potency [12] | Potency [13] | Potency [14] | activity, negative = inhibition ([15]; parasite line A) 1.56% | activity, negative = inhibition ([15]; parasite line B) -10% | Potency (C2A) | Potency (CP192) | Potency (CP262) | Potency (FAB9)

CC[C@H](C)C(=O)O[C@@H]1[C@H](O)[C@@H]2[C@H](CN3C[C@@H](C)CC[C@@H]3[C@@]2(C)O)[C@@H]2C[C@@]34O[C@@]5(O)[C@@H](OC(=O)[C@](C)(O)CC)CC[C@@]3(C)[C@H]5[C@H](OC(C)=O)[C@@H](OC(C)=O)[C@H]4[C@]12O
-3.1%: max response [9, 17]
inactive: outcome [1] | Potency [2] | activity change, negative = inhibition [3] -8.39% | outcome [4] | Potency [5] > 20.6 µM | Potency [6] > 20.6 µM | outcome [7] | activity change, negative = inhibition [9] -1.19%
-2.6%: max response [9, 16]
